# Hit rate of the full screen: of about 39,000 compounds, about 1,500 (3.8%) were called active. The full list was thinned out, with actives kept by preference.
# Tested on: HSkMC (human skeletal muscle cells)
# Experiment: cytotoxicity call (relative viability < 0.9)
# Details: 10 µM
row,SMILES,cytotoxicity call
1,O=C(C[C@H]1C=C[C@@H](NC(=O)c2ccncc2)[C@@H](CO)O1)NCc1ccncn1,inactive
2,CC(/C=C/C(=O)NO)=C\c1ccccc1OCc1cn(CCNC(=O)[C@@H](NS(=O)(=O)c2ccc(C)cc2)C(C)C)nn1,inactive
3,O=C1CN(S(=O)(=O)Cc2ccccc2)C[C@H]2[C@@H](c3ccc(C#Cc4cccc(F)c4)cc3)[C@@H](CO)N12,inactive
4,CC(C)N1C[C@H](C)[C@@H](CN(C)Cc2ccc(Oc3ccccc3)cc2)Oc2c(NC(=O)C3CCNCC3)cccc2C1=O,active
5,Cc1noc(C)c1S(=O)(=O)Nc1ccc2c(c1)CC(=O)N([C@@H](C)CO)C[C@@H](C)[C@H](CN(C)C(=O)Nc1ccc3c(c1)OCO3)O2,inactive
6,C[C@H](CO)N1C[C@H](C)[C@H](CN(C)Cc2ccc(C(F)(F)F)cc2)Oc2ccc(NC(=O)Nc3ccccc3)cc2C1=O,inactive
7,COc1ccccc1S(=O)(=O)N1C[C@H](O)COC[C@H]2O[C@@H](CC(=O)O)CC[C@@H]21,inactive
8,Cc1ccc(S(=O)(=O)Nc2ccc3c(c2)C(=O)N([C@@H](C)CO)C[C@H](C)[C@H](CN(C)Cc2ccc(Oc4ccccc4)cc2)O3)cc1,inactive
9,C[C@H]1CCCCO[C@@H](CN(C)S(C)(=O)=O)[C@@H](C)CN([C@@H](C)CO)C(=O)c2cc(N(C)C)ccc2O1,inactive
10,Cn1cnc(S(=O)(=O)N2C[C@@H](O)COC[C@@H]3O[C@H](CC(=O)N4CCN(c5ccccc5)CC4)CC[C@H]32)c1,inactive
11,CCS(=O)(=O)N1C[C@]2(CCN(CC2)C(=O)NC2CCCC2)c2c(n(c3cc(ccc23)OC)C)[C@@H]1CO,inactive
12,Cc1noc(C)c1S(=O)(=O)Nc1ccc2c(c1)CC(=O)N([C@@H](C)CO)C[C@@H](C)[C@H](CN(C)Cc1ccc(-c3ccccc3)cc1)O2,active
13,O=C(C[C@@H]1CC[C@H]2[C@@H](COC[C@H](O)CN2C(=O)c2ccccc2)O1)N1CCOCC1,inactive
14,CN(c1c[nH]c(=O)[nH]c1=O)C1CCCCC1,inactive
15,COC(=O)CCc1c(c/2[nH]c1/C=C/1\N=C(/C=C/3\N=C(/C=C/4\N/C(=C2)[C@]2(C)[C@H](C(=O)OC)C(=CC=C42)C(=O)OC)C(=C3C=C)C)C(=C1CCC(=O)O)C)C,active
16,Cc1ccc(S(=O)(=O)Nc2ccc3c(c2)C(=O)N([C@H](C)CO)C[C@@H](C)[C@@H](CN(C)Cc2ccc(Cl)c(Cl)c2)OCCCC[C@H](C)O3)cc1,inactive
17,C[C@@H]1CCCCO[C@H](CN(C)Cc2ccc(Cl)c(Cl)c2)[C@@H](C)CN([C@H](C)CO)C(=O)c2cc(NS(=O)(=O)c3ccc(F)cc3)ccc2O1,inactive
18,COc1ccc(-c2ccc3c(c2)O[C@H](CN(C)CC2CCOCC2)[C@H](C)CN([C@H](C)CO)S3(=O)=O)cc1,inactive
19,Oc1c(Cl)cc(Cl)c2cccnc12,inactive
20,O=C1[C@H]2C=NN[C@@H]2C(=O)N1Cc1ccccc1,inactive
21,C[C@@H]1CN([C@@H](C)CO)C(=O)c2cc(NC(=O)Nc3ccccc3)ccc2O[C@@H](C)CCCCO[C@H]1CN(C)S(=O)(=O)c1ccc(C(F)(F)F)cc1,inactive
22,COC(=O)CCCCCCC(=O)Nc1ccc(NC(=O)CCCC[P+](c2ccccc2)(c2ccccc2)c2ccccc2)cc1,inactive

row,SMILES,cytotoxicity call
1,C[C@@H]1CN([C@@H](C)CO)C(=O)c2cccc(NC(=O)C3CCCCC3)c2O[C@H]1CN(C)Cc1ccc(Oc2ccccc2)cc1,inactive
2,C[C@H](CO)N1C[C@H](C)[C@@H](CN(C)Cc2ccc(C(=O)O)cc2)Oc2c(NC(=O)Nc3cccc4ccccc34)cccc2C1=O,inactive
3,C[C@H]1CCCCO[C@@H](CN(C)Cc2ccccc2)[C@@H](C)CN([C@@H](C)CO)C(=O)c2cc(NC(=O)Nc3ccc(C(F)(F)F)cc3)ccc2O1,active
4,C[C@H](CO)N1C[C@H](C)[C@@H](CN(C)C(=O)Cc2ccccc2)Oc2ncc(C#CC3(O)CCCC3)cc2C1=O,inactive
5,C=CCC[C@H](Cc1ccc(F)cc1)C(=O)O[C@@H](CNC(=O)[C@H](CC=C)CC(=O)N(CCO)Cc1ccccc1)c1ccccc1,inactive
6,C[C@@H]1CN([C@@H](C)CO)C(=O)c2cc(NS(=O)(=O)c3ccccc3)ccc2O[C@H]1CN(C)Cc1ccc(Oc2ccccc2)cc1,inactive
7,C[C@H]1CN([C@@H](C)CO)C(=O)c2cccc(NC(=O)Nc3ccc(C(F)(F)F)cc3)c2O[C@H]1CN(C)S(=O)(=O)c1ccc(F)cc1,inactive
8,COc1ccc(S(=O)(=O)Nc2ccc3c(c2)C(=O)N([C@@H](C)CO)C[C@@H](C)[C@H](CN(C)C(=O)Nc2cccc4ccccc24)OCCCC[C@@H](C)O3)cc1,inactive
9,CC(C)(C)c1cc(NC(=O)Nc2ccc(-c3cn4c(n3)sc3cc(OCCN5CCOCC5)ccc34)cc2)no1,active
10,C[C@@H]1CN([C@H](C)CO)S(=O)(=O)c2ccc(-c3ccc(C(=O)N(C)C)cc3)cc2O[C@H]1CN(C)C(=O)C1CC1,inactive
11,COCC(=O)N1C[C@H](C)[C@@H](OC)CN(C)C(=O)c2cc(NC(=O)Nc3cccc(F)c3)ccc2OC[C@@H]1C,inactive
12,C=CC[C@@H](CC(=O)N(CCO)Cc1ccccc1)C(=O)N[C@@H](COC(=O)[C@@H](CC=C)Cc1ccc(F)cc1)Cc1c[nH]c2ccccc12,active
13,C[C@@H]1CCCCO[C@@H](CN(C)C(=O)C2CCCCC2)[C@@H](C)CN([C@H](C)CO)C(=O)c2cc(NC(=O)Nc3cccc4ccccc34)ccc2O1,inactive
14,C[C@@H]1CN([C@@H](C)CO)C(=O)Cc2cc(NC(=O)Cc3cn(C)c4ccccc34)ccc2O[C@H]1CN(C)C(=O)Nc1cccc2ccccc12,inactive
15,C[C@H](CO)N1C[C@H](C)[C@H](CN(C)Cc2ccccc2)Oc2ccc(NC(=O)Nc3ccc(C(F)(F)F)cc3)cc2C1=O,inactive
16,COc1ccc2c3c(n(c2c1)C)[C@@H](CO)N(C[C@]13CN(C1)C(=O)C)C(=O)CN1CCOCC1,inactive
17,C[C@@H]1CN([C@@H](C)CO)C(=O)Cc2cc(NC(=O)Nc3ccc(C(F)(F)F)cc3)ccc2O[C@H]1CN(C)Cc1ccc2c(c1)OCO2,inactive
18,C[C@@H]1CN([C@H](C)CO)C(=O)Cc2cc(NS(=O)(=O)c3ccc(Cl)cc3)ccc2O[C@H]1CN(C)Cc1ccc(C(=O)Nc2ccccc2N)cc1,inactive
19,NCc1ccc(-n2cccn2)cc1,inactive
20,C=CCC[C@H](Cc1ccc(F)cc1)C(=O)OC[C@@H]1CCCN1C(=O)[C@@H](CC=C)CC(=O)N(CCO)Cc1ccccc1,active
21,C[C@H]1CN([C@@H](C)CO)C(=O)c2c(c3ccccc3n2C)-c2ccccc2CO[C@@H]1CN(C)C(=O)NC1CCCCC1,inactive
22,Nc1nc(=O)c2nc(C(=O)O)cnc2[nH]1,inactive

row,SMILES,cytotoxicity call
1,C[C@@H]1CN([C@H](C)CO)C(=O)c2cc(NS(=O)(=O)c3ccc(Cl)cc3)ccc2O[C@H]1CN(C)Cc1ccc(Oc2ccccc2)cc1,active
2,O=C(O)Cn1c(=O)n(CC(=O)O)c2ccccc21,inactive
3,COc1ccc(S(=O)(=O)Nc2cccc3c2O[C@@H](CN(C)C(=O)Nc2c(C)noc2C)[C@@H](C)CN([C@H](C)CO)C3=O)cc1,inactive
4,CC[C@@]1(O)C(=O)OCc2c1cc1n(c2=O)Cc2c-1nc1cc(F)c(C)c3c1c2[C@@H](N)CC3,active
5,C[C@H](CO)N1C[C@H](C)[C@@H](CN(C)C(=O)Nc2cccc3ccccc23)OCCCC[C@H](C)Oc2ccc(NC(=O)Nc3cccc4ccccc34)cc2C1=O,inactive
6,CC(C)[C@H]1C(=O)N[C@@H](CCCNC(=N)N)C(=O)NCC(=O)N[C@@H](CC(=O)O)C(=O)N[C@H](Cc2ccccc2)C(=O)N1C,inactive
7,C[C@@H]1CN([C@H](C)CO)C(=O)c2cccc(NC(=O)Nc3ccc(C(F)(F)F)cc3)c2O[C@@H]1CN(C)C(=O)Nc1ccc(C(F)(F)F)cc1,active
8,C[C@@H]1CN([C@@H](C)CO)C(=O)c2cc(NC(=O)Nc3ccccc3)ccc2O[C@@H]1CN(C)Cc1ccc(Cl)c(Cl)c1,active
9,CCN(CC)CCNC(=O)COc1ccc(OC)cc1.Cl,inactive
10,C=CC[C@@H](CC(=O)N(CCO)Cc1ccccc1)C(=O)N[C@H](COC(=O)[C@@H](CC=C)Cc1ccc(F)cc1)Cc1c[nH]c2ccccc12,active
11,C[C@H](CO)N1C[C@H](C)[C@@H](CN(C)Cc2ccc(-c3ccccc3)cc2)Oc2ccc(NS(=O)(=O)c3ccccc3)cc2CC1=O,inactive
12,c1ccc2c(c1)[nH]c1ncccc12,inactive
13,C[C@H]1CN([C@@H](C)CO)C(=O)c2cccc(NC(=O)c3ccc(-c4nccs4)cc3)c2O[C@H]1CN(C)Cc1ccc(Cl)c(Cl)c1,inactive
14,C[C@@H]1CN([C@H](C)CO)C(=O)Cc2cc(NC(=O)CCCCCC(=O)Nc3ccccc3N)ccc2O[C@H]1CN(C)Cc1ccc(-c2ccccc2)cc1,inactive
15,COc1ccc([Si](C)(C)[C@@H]2[C@@H](CCn3cc(CCO)nn3)O[C@]3(C(=O)N(Cc4cccc(N5C(=O)c6cccc7cccc5c67)c4)c4ccccc43)[C@H]2C)cc1,active
16,Nc1ncnc2c1ncn2[C@H]1C[C@H](O)[C@@H](CO)O1,inactive
17,C[C@H]1CN([C@@H](C)CO)S(=O)(=O)c2ccc(/C=C/c3ccccc3)cc2O[C@@H]1CN(C)C(=O)CN1CCOCC1,inactive
18,CC(=O)NCCn1cccc1,inactive
19,C=CCC[C@H](Cc1ccc(F)cc1)C(=O)OC[C@@H](NC(=O)[C@@H](CC=C)CC(=O)N(CCO)Cc1ccccc1)c1ccccc1,active
20,O=C1N(CCS(=O)(=O)c2ccccc2)Cc2ccccc2C[C@@]12COC(c1ccc(OCCCO)cc1)=N2,active

# — the antibiotic and cytotoxicity screens of Wong et al. (2023)
